# Sampled rows, rich in hits. Any-hit rate of the full collection: about 1.2%.
# Sa ugtP lethal: compounds lethal to S. aureus RN4220 ugtP deletion mutant. OD600 growth, 16 h. growth inhibition, % (no concentration beside the values). hit rate 0.54% among 330,000; in the data active means growth inhibition above about 68%
# Mtb betalactam: beta-lactam sensitization of Mtb H37Rv; AID 434955; hit rate 0.27% among 330,000; inhibition, % at 25 µM; M. tuberculosis H37Rv growth with meropenem, percent inhibition; call rule not given here;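 further: growth measured after seven days incubation then overnight dye step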
# BH1578 lux ind: quorum light induction in luxS cqsA deficient V. cholerae | V. cholerae BH1578 lux reporter, luminescence, 6 h | activation, % at 18.7 µM | hit rate 0.16% among 350,000; in the data active means activation mostly above about 9.7%, no sharp cut-off
# RN4220 kill: kills Staphylococcus aureus RN4220 | inhibition, % (no concentration beside the values) | hit rate 0.33% among 330,000 | S. aureus RN4220 growth, OD600, 16 h; in the data active means inhibition above about 85%
# PfHsp40 yeast: rescue of PfHsp40-mediated yeast toxicity; S. cerevisiae expressing PfHsp40, growth rescue, ATP luminescence; AID 504582; hit rate 0.68% among 340,000; growth rescue, % at 12.5 µM; in the data active means growth rescue above about 28%, passing the limit was not always enough;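 further: yeast W303a lacking pdr1 and pdr3 grown in galactose medium; growth measured after three days at 30 °C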
# Hits are given with their value; - = inactive; . = not tested or not shown.
SMILES,Sa ugtP lethal,Mtb betalactam,BH1578 lux ind,RN4220 kill,PfHsp40 yeast
O=C(CC1C(=O)N(Cc2ccccc2)CC1Cc1ccccc1)Nc1ccccc1 (stereo unspecified),-,.,.,-,.
CC=CC=CC(=O)Nc1cccc(C2=NOC3(C2)CC(C(N)=O)N(C(=O)c2cc([N+](=O)[O-])cc([N+](=O)[O-])c2C)C3)c1 (stereo unspecified),-,.,.,-,.
Cc1nnc(SCC(=O)NC(=O)NC(C)(C)C)n1N,-,-,-,-,52
Cc1nnc(SCc2cccc3ccccc23)n(N)c1=O,-,-,-,-,-
O=C(c1ccc(CS(=O)Cc2ccc(Cl)cc2)o1)N1CCN(c2cccc(Cl)c2)CC1 (stereo unspecified),92.7,-,-,-,-
OC(CNCCC1C=Nc2ccccc21)Cn1c2ccc(Cl)cc2c2cc(Cl)ccc21 (stereo unspecified),101,-,-,100,-
O=C(O)c1cn(C2CC2)c2cc(N3CCN(S(=O)(=O)c4ccc5c(c4)OCCO5)CC3)c(F)cc2c1=O,100.3,-,-,99.4,-
CC(C)(C)OC(=O)NN=Cc1ccc(C(=O)O)cc1,-,.,.,-,.
CC(CO)NC(=O)c1ccc2c3n(nc2c1)-c1ccccc1CO3 (stereo unspecified),-,.,.,-,.
CCn1cc(C(=O)O)c(=O)c2cnc(N3CCN(C(=S)NC(=O)c4ccccc4)CC3)nc21,-,-,-,-,-
CCOC(=O)/C=C/C(=O)Nc1cccc([N+](=O)[O-])c1,-,-,-,-,189.3
CC1CN=C(N(C(=O)Nc2ccccc2)C(C)C)S1 (stereo unspecified),-,-,-,-,-
Oc1ccc(CN2CCCc3ccccc32)c2cccnc12,-,-,-,-,38
COc1ccc(NC(=O)CSc2nncn2C)cc1OC,-,-,17,-,-
CC(=O)OCC1=C(C(=O)O)N2C(=O)C(NC(=O)c3ccc(COc4c(C)cccc4Cl)o3)C2SC1 (stereo unspecified),100,-,-,96,-
c1ccc(-c2cc3ccccc3nc2N2CCCC2)cc1,84.7,-,-,-,-
CC(C(=O)Nc1cccc(S(=O)(=O)N2CCOCC2)c1)N1C(=O)C2CC=CCC2C1=O (stereo unspecified),-,.,.,-,.
COc1ccc2ccccc2c1C=NNC(=S)NCCN1CCOCC1,-,.,.,-,.
Cc1cc(C)c(OCC(=O)Nc2ccc(NC(=O)c3ccco3)cc2)c([N+](=O)[O-])c1,-,-,-,-,-
O=C(CSc1ccc(-c2ccccn2)nn1)N1CCc2ccccc21,-,-,-,-,224
O=C(C=Cc1ccc(Cl)cc1)N(Cc1ccccc1)c1ccccn1,-,.,.,-,.
COC(=O)C1=C(c2ccc(F)cc2OCc2ccccc2)CC2CCC1N2C(=O)NC1Cc2ccccc2C1 (stereo unspecified),-,.,.,-,.
Cn1cc(C(=O)N/N=C/C=C/c2ccccc2)ccc1=O,.,-,-,.,51
O=C(NN=C/C=C/c1ccc2c(c1)OCO2)C1COc2cc3ccccc3cc2O1 (stereo unspecified),-,.,.,-,.
Cc1nn(C)cc1C=NNC(=O)Cn1nccc1C,-,.,.,-,.
SMILES,Sa ugtP lethal,Mtb betalactam,BH1578 lux ind,RN4220 kill,PfHsp40 yeast
O=C(NN=Cc1cccc([N+](=O)[O-])c1O)C(O)(c1ccccc1)c1ccccc1,-,.,.,-,.
Cc1cccc(NC(=O)c2ccccc2O)c1C,-,-,-,-,57
C[C@]12CCC(O)CC1CCC1C2CC[C@]2(C)C(=O)CCC12 (stereo partly specified),-,.,.,-,.
O=C(Nc1nnc(C2=COCCO2)o1)c1cccc([N+](=O)[O-])c1,-,-,-,-,-
Cc1ccc(SCC(O)=C(C#N)c2nc3ccccc3s2)cc1,92,.,.,97,.
Cc1cc2n(n1)C(c1c[nH]c3ccccc13)Nc1ccccc1-2 (stereo unspecified),99.3,-,-,99.2,-
CCC[C@@H](CN1CCC[C@H]1CN1C(N)=NC[C@H]1CC(C)C)N1C[C@@H]([C@H](C)CC)N(CCCC2CCCC2)C1=N,101,-,-,101,-
CCN1C(=O)C2C(c3ccccc3)N3C(=O)N(c4cccc(F)c4)C(=O)[C@@]3(CC(C)C)C2C1=O (stereo partly specified),-,.,.,-,.
O=C(NN=Cc1ccccn1)C(O)c1ccccc1 (stereo unspecified),-,.,.,-,.
Cc1oc2cc(Br)c(O)c(Br)c2c1-c1ccccc1,87,-,-,-,97
CC(C)CC1CNC(=O)C(=O)N1CC(C)NC(=O)Cc1ccccc1 (stereo unspecified),-,.,.,-,.
Cc1ccc(S(=O)(=O)Nc2nc3ccc(N)cc3s2)cc1,84,-,-,-,-
O=C(NC(=S)NCc1ccccc1)c1cccc(Cl)c1,-,-,-,-,28.9
O=C(OCC(=O)N1CCc2ccccc21)c1ccccn1,-,-,-,-,-

# Screens (PubChem BioAssay)
